These results are taken from PubChem BioAssay (NCATS).

The structures appear in SMILES notation. Values joined by “and” are separate entries in the source; they are usually repeats but may differ in a detail not shown here. Identical values can stand only once. Records with an inconclusive call do not appear. Active and inactive are the calls of the source. Unless noted, the call rests on the fitted dose curve.

Assay [1] has as its target Vitamin D3 receptor (Homo sapiens) (UniProt P11473). The assay is described as follows: qHTS assay for small molecule antagonists of vitamin D receptor signaling (AID 588541). Further: potency means the concentration at half of the fitted maximal effect. The gist of the method: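 VDR-UAS-bla HEK293T cells (2000/well, 2% charcoal-stripped FBS) were treated with titrated compounds plus 1-alpha,25-dihydroxyvitamin D3 (50 nM or 3 nM final) for 16 h at 37 C. CCF4 beta-lactamase fluorescence was read; Hill fits gave IC50.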
On the technique in general: qHTS replaces the single test concentration by a dilution series.

Assay [2] concerns the target Peroxisome proliferator-activated receptor gamma (Homo sapiens) (UniProt P37231). The assay is described as follows: qHTS assay for small molecule antagonists of peroxisome proliferator-activated receptor gamma signaling (AID 588537; active means well fitted inhibition curve with a large enough effect in the signal ratio, with a control signal flat, not every such curve was filed as active; the % refers to the signal ratio;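 further: reporter cells co-stimulated with 50 nM rosiglitazone agonist during compound treatment; % of control where 0% means no effect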). The essentials:
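Compounds are tested as concentration series for inhibition of rosiglitazone-driven (50 nM) reporter expression in GeneBLAzer PPAR-gamma-UAS-bla HEK293 cells. After 16 h at 37 C, CCF4 substrate is added for 2 h at room temperature and blue/green fluorescence is measured.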

In assay [3] the target is Vitamin D3 receptor (Homo sapiens) (UniProt P11473). The assay is described as follows: qHTS assay for small molecule agonists of vitamin D receptor signaling (AID 588543).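 Further: 0% = DMSO basal and 100% = reference agonist control.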 The essentials: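 GeneBLAzer VDR-UAS-bla HEK293T cells in 2% charcoal-stripped FBS medium were dosed with compound titrations for 16 h at 37 °C; CCF4 β-lactamase readout (405 nm ex, 460/530 nm em). EC50 and efficacy from Hill fits, normalized to 50 nM calcitriol (100%) and DMSO (0%).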
Chain of Vitamin D3 receptor (Homo sapiens) (P11473 whole entry, looked up): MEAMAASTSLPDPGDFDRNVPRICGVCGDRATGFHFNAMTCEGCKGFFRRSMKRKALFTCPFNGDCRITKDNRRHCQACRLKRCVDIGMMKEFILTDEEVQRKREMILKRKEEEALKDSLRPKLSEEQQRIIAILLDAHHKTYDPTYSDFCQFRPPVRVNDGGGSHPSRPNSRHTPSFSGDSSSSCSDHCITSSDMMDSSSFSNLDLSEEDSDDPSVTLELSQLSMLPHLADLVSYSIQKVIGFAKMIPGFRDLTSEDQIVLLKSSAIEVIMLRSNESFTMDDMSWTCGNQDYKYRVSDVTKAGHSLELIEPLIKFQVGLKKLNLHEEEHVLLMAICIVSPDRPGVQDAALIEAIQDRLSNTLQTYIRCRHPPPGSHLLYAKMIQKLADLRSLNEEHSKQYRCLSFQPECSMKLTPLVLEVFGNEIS

Assay [4] can be described thus: qHTS assay for small molecule agonists of retinoid X receptor alpha signaling (AID 588544). Further: potency means the concentration at half of the fitted maximal effect. Conditions: HEK293T RXRa-UAS-bla, beta-lactamase reporter, 18 h; 530 nm emission.
Assay [5] deals with Retinoic acid receptor RXR-alpha (Homo sapiens) (UniProt P19793). Described as above.
Chain of Retinoic acid receptor RXR-alpha (Homo sapiens) (P19793 whole entry, looked up): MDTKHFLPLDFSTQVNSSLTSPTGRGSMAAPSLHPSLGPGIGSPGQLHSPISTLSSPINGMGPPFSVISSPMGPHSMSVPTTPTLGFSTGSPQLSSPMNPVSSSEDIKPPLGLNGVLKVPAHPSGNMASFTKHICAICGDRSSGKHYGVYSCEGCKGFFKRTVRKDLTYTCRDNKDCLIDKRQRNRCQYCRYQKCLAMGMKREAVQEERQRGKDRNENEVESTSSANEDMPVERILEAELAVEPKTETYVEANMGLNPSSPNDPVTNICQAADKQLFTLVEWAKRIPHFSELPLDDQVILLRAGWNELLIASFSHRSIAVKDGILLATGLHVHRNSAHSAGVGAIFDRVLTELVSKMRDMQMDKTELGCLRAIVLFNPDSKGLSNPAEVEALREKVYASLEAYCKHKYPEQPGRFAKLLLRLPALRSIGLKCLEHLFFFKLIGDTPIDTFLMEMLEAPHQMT
The target in assay [6] is Thyroid hormone receptor beta (Homo sapiens) (UniProt P10828). The assay is described as follows: qHTS assay for small molecule agonists of thyroid hormone receptor beta signaling (AID 588545).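 Further: 0% = DMSO only and 100% = 10 nM T3.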 The essentials: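 Stimulation of a TR-driven beta-lactamase reporter was quantified in GripTite HEK 293 cells. Compound series ran for 18 hrs; curves were normalized to T3 and DMSO controls and fitted to yield EC50.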
Chain of Thyroid hormone receptor beta (Homo sapiens) (P10828 whole entry, looked up): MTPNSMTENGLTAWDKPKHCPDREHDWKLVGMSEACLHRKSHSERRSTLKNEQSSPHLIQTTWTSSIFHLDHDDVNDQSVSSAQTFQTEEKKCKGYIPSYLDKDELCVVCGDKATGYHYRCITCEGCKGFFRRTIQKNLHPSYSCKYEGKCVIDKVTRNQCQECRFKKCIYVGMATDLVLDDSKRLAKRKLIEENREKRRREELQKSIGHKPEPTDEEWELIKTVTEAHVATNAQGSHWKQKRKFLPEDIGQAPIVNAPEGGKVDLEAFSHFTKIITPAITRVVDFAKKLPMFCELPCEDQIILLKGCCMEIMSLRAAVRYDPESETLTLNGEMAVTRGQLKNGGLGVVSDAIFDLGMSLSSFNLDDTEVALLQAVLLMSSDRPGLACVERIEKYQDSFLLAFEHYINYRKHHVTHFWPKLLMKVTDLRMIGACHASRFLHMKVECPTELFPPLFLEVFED

The nature of assay [7]: qHTS assay for small molecule antagonists of retinoid X receptor alpha signaling (AID 588546; active means well fitted inhibition curve with a large enough effect in the signal ratio, with a control signal flat, not every such curve was filed as active; the % refers to the signal ratio;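 further: cells stimulated with 9-cis-retinoic acid as agonist; on the % scale 0 is the no-effect control and ±100 the full control effect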). Conditions: HEK293T RXRa-UAS-bla, beta-lactamase ratio, antagonist mode; measured here: W530 green channel, cytotoxicity proxy. The gist of the method:
(§1)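 Beta-lactamase reporter inhibition, read as CCF4 fluorescence ratio (ex 405, em 460/530 nm) after 2 h at RT. HEK293T UAS-bla cells, 2500/well, were stimulated with 9-cis-RA at 500 or 100 nM final alongside test compound for 18 h at 37 C.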

Assay [8] concerns the target Retinoic acid receptor RXR-alpha (Homo sapiens) (UniProt P19793). The description is as above. Conditions: HEK293T RXRa-UAS-bla, beta-lactamase ratio, antagonist mode. The gist of the method: as §1
Assay [9] deals with Peroxisome proliferator-activated receptor gamma (Homo sapiens) (UniProt P37231). The assay is described as follows: qHTS assay for small molecule agonists of peroxisome proliferator-activated receptor gamma signaling (AID 588536; active means well fitted curve in the direction sought with a large enough effect in the signal ratio, with a control signal flat, not every such curve was filed as active; the % refers to the signal ratio;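 further: 0% = DMSO basal wells and 100% = rosiglitazone at 2 µM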). The essentials:
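Cells were plated and held 6–6.5 h at 37 C, then compounds were added as a titration series. After a further 16 h, CCF4 dye was loaded for 2 h at room temperature and emission at 460/530 nm recorded.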

The target in assay [10] is Thyroid hormone receptor beta (Homo sapiens) (UniProt P10828). The assay is described as follows: qHTS assay for small molecule antagonists of thyroid hormone receptor beta signaling (AID 588547; active means well fitted inhibition curve with a large enough effect in the signal ratio, with a control signal flat, not every such curve was filed as active; the % refers to the signal ratio;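 further: cells stimulated with 0.4 nM T3 agonist during compound exposure; series mostly up to about 77 µM; on the % scale 0 is the no-effect control and ±100 the full control effect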). Conditions: TR-UAS-bla HEK293, beta-lactamase ratio, antagonist mode, 18 h. The gist of the method:
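TR-UAS-bla GripTite HEK293 cells in 2% charcoal/dextran FBS medium were preincubated 4 h at 37 C, given compound (0.59 nM to 92 uM) plus 0.4 nM T3 (final) for 18 h, then CCF4 for 2 h at RT; Hill fit gave IC50.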

Chain of Peroxisome proliferator-activated receptor gamma (Homo sapiens) (P37231 whole entry, looked up): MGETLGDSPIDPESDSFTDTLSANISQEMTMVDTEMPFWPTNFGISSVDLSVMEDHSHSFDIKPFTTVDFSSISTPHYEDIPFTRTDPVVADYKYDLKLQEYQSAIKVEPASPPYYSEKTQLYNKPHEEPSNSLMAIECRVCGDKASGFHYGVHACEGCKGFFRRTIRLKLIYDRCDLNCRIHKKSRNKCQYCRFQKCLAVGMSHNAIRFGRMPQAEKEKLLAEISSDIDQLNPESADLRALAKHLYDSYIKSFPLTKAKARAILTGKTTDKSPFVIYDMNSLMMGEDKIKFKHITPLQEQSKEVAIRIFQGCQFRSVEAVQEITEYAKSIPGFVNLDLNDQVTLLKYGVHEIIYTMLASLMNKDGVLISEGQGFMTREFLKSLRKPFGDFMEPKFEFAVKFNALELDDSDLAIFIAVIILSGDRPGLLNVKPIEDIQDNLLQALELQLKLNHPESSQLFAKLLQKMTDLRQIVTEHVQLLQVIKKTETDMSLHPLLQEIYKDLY

As for `CC(=O)N1CCN(c2ccc(OC[C@H]3CO[C@](Cn4ccnc4)(c4ccc(Cl)cc4Cl)O3)cc2)CC1`, the Potency in assay [1] was 44.7 µM (active).
On to `CC1(C)C(C=C(Cl)Cl)C1C(=O)OC(C#N)c1cccc(Oc2ccccc2)c1` (stereo unspecified), for which the compound was classed as inactive in [2], in assay [3] and in [6]. Moreover, the max response is 0.437% in [4], -14.1% in assay [7] and -18% (inactive) in assay [8]. Moreover, the Potency result in assay [5] was “inactive”.
As to `C[C@]12CCC(=O)C=C1CC[C@@H]1[C@@H]2CC[C@]2(C)C(=O)CC[C@@H]12`, the outcome in assay [9] and in assay [6] was inactive. Further, the max response in [7] is 24.5%; in assay [8], 1.25% (inactive). Also, in assay [10], the activity change % (negative = inhibition) was 12.5% (inactive).
With `O=P1(N(CCCl)CCCl)NCCCO1` (stereo unspecified), the call in assay [9], in [2], in assay [3] and in [6] was inactive. The Potency result in assay [1] and in assay [5] was “inactive” throughout. In addition, the max response in assay [4] was 8.36% and -10.5%; in [7], -4.41% and 6%; in [8] it was 8.47% (inactive) and -0.0175% (inactive). Moreover, in [10], the activity change % (negative = inhibition) was -0.786% (inactive).
In the case of `[N-]=[N+]=CC(=O)OC[C@H](N)C(=O)O`, the Potency entry in assay [1] and in assay [5] was “inactive” throughout. The compound was classed as inactive in [3] and in assay [6]. Moreover, the figures for the max response in assay [4], in assay [7] and in assay [8] were -12%, -15.7% and 7.74% (inactive), respectively. Moreover, the activity change % (negative = inhibition) in assay [10] is 10.8% (inactive).
In the case of `CCC(C)(C)c1ccc(O)cc1`, the compound was called inactive in assay [9], in [2], in assay [3] and in [6]. Moreover, the Potency entry in [1] and in assay [5] was “inactive” each time. Moreover, the max response in assay [4] is -12.7% and -6.48%; in assay [7], -6.99% and -5.65%; in assay [8], 7.35% (inactive) and 8.15% (inactive). Moreover, the activity change % (negative = inhibition) in assay [10] is 9.09% (inactive).
Consider `O=C(Oc1ccccc1)c1ccccc1O`, for which the max response in assay [4] amounted to 23.5%. Besides, in [5], the Potency entry is “inactive”.
As to `COP(=S)(OC)Oc1ccc(SC)c(C)c1`, the compound was classed as inactive in assay [9], in assay [2], in assay [3] and in [6]. Moreover, the Potency entry in assay [1] and in [5] was “inactive” in each case. In addition, the max response in assay [4] is -8.01% and -11.8%; in assay [7] it was -22.3% and -7.85%; in assay [8], -5.05% (inactive) and -30% (inactive). In addition, the activity change % (negative = inhibition) in assay [10] is -0.0791% (inactive).
On to `CCOP(=S)(OCC)Oc1ccc2c(C)c(Cl)c(=O)oc2c1`, for which the compound was called inactive in assay [9], in assay [2] and in assay [6].
For `COP(=S)(OC)SCN1C(=O)c2ccccc2C1=O`, the outcome in [9] and in assay [6] was inactive. Besides, in assay [10], the activity change % (negative = inhibition) was -12.6% (inactive).
As to `O=C1c2ccccc2C(=O)c2ccccc21`, the compound was classed as inactive in assay [9], in [2], in assay [3] and in assay [6]. Also, in assay [1], the Potency result was “inactive”. In addition, the max response in assay [4] is -19.1%; in assay [7], -16.5%; in [8], -15.9% (inactive). Also, the Potency in [5] was 35.5 µM (active). Further, in assay [10], the activity change % (negative = inhibition) was -1.19% (inactive).
Turning to `CCOC(=O)CC(SP(=S)(OC)OC)C(=O)OCC` (stereo unspecified), the outcome in assay [9], in assay [3] and in assay [6] was inactive. Besides, the Potency result in assay [1] and in [5] was “inactive” in each case. The max response in [4] is 5.59%; in assay [7], 12.5% and 3.13% and -23.2%; in assay [8] it was -24.3% (inactive) and -13.6% (inactive) and -13.7% (inactive). Moreover, the activity change % (negative = inhibition) in assay [10] is -33.5% (inactive).
Take `O=C1c2ccccc2C(=O)C1C(=O)C(c1ccccc1)c1ccccc1`: the result in [2] and in [6] was inactive. In addition, the max response in [4] is -20.8%; in assay [7], -10.9%; in assay [8] it was 13.2% (inactive). Besides, the Potency result in assay [5] is “inactive”. Moreover, the activity change % (negative = inhibition) in [10] was 3.48% (inactive).
As to `NCCc1ccc(O)cc1`, the compound was classed as inactive in assay [9] and in assay [6]. Also, the max response was -3.57% in assay [4], -9.48% in [7] and -2.52% (inactive) in [8]. Moreover, the Potency entry in [5] was “inactive”. Further, the activity change % (negative = inhibition) in [10] is -4.83% (inactive).
Consider `Oc1ccccc1`, for which the max response in assay [4] was -13.8% and -5.05%. Moreover, in [5], the Potency result is “inactive”.
For `C[C@]12CCC(=O)C=C1CC[C@@H]1[C@@H]2CC[C@@]2(C)[C@H]1CC[C@]2(C)O`, the result in [3] and in [6] was inactive. Further, the max response is -11.4% in assay [4], -11.8% in assay [7] and 36.9% (inactive) in [8]. Also, the Potency result in assay [5] was “inactive”.
Regarding `Nc1nc(N)nc(NC2CC2)n1`, the figures for the max response in assay [4], in [7] and in [8] were -19.4%, -17.8% and 6.27% (inactive), respectively. In addition, in assay [5], the Potency entry is “inactive”. In addition, the compound was called inactive in assay [6]. Besides, the activity change % (negative = inhibition) in assay [10] is -23% (inactive).
